Results as given in PubChem BioAssay (NCI).
About 83,000 compounds went through this panel and 20% of them were active in at least one assay; those are over-represented in the sample as a whole.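 Compound tested at a single concentration for 48 hours in 96-well plates; a percent growth value below 10 was scored as active.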 The source made the active and inactive calls.

Tests used:
Experiment in all cases: NCI-60 one-dose screen, 48 h (100 = growth as untreated, 0 = no growth, -100 = all killed)
Conditions in all cases: 10 µM unless noted
[1] = system: NCI-H23 lung
[2] = system: NCI-H226 lung
[3] = system: NCI-H322M lung
[4] = system: HOP-62 NSCLC
[5] = system: NCI-H460 lung
[6] = system: HOP-92 NSCLC
[7] = system: NCI-H522 lung
[8] = system: A549/ATCC NSCLC
[9] = system: 786-0 renal
[10] = system: COLO 205 colon

Measured: growth

O=C(CN1CCN(c2cc3c(cc2F)c(=O)c(C(=O)O)cn3C2CC2)CC1)Nc1cc(=O)[nH]c(=O)[nH]1
inactive: [1] 96.4% | [2] 101% | [3] 95.3% | [4] 102% | [5] 105% | [6] 88.7% | [7] 92.8% | [8] 103% | [9] 95.9% | [10] 110%

c1ccc(Sc2ncnc3ccccc23)cc1
inactive: [1] 70.2% | [2] 82.2% | [3] 79.9% | [4] 99.4% | [5] 89.9% | [6] 48.9% | [7] 82.8% | [8] 90.4% | [9] 87.6% | [10] 108%

CCOC(=O)/C=C/c1ccc(C(=O)OCC)[nH]1
inactive: [1] 72.3% | [2] 89% | [3] 57.4% | [4] 76.7% | [5] 14.3% | [6] 53.8% | [7] 54.4% | [8] 40.3% | [9] 90.2% | [10] 16.2%

Cc1cc(Nc2nc(N3CCOCC3)nc3ccccc23)n[nH]1
inactive: [1] 80.5% | [2] 57.7% | [3] 65.8% | [4] 78% | [5] 68.9% | [6] 60.7% | [7] 40.2% | [8] 53.3% | [9] 49.9% | [10] 65.4%

Cc1ccc2c(c1)O/C(=C\c1cccc(OCC(=O)c3ccccc3)c1)C2=O
inactive: [1] 97.4% | [2] 93.6% | [3] 116% | [4] 90.3% | [5] 107% | [6] 75.2% | [7] 70.3% | [8] 81.6% | [9] 91.1% | [10] 101%

CSc1nc2sc3c(c2c(=O)n1-c1ccc(C(C)C)cc1)CCC(=O)C3
inactive: [2] 65.6% | [3] 31.6% | [4] 15.2% | [8] 67.9% | [9] 18.7%
active: [1] -1.79% | [5] 1.54% | [6] -18.2% | [7] -75.3% | [10] -67.7%

O=C1c2cccnc2C(=O)c2c1c(C(=O)OCCN1CCCCC1)c1ccccn21
active: [1] -53.2% | [2] -15.3% | [3] -81.7% | [4] -34.5% | [5] -16.7% | [7] -64.5% | [8] -46.6% | [9] -45.9% | [10] -70.3%
inactive: [6] 12.5%

COc1cc(-c2cnc3nonc3n2)c(OC)c2c1OCO2
inactive: [1] 95.4% | [2] 95.6% | [3] 90.9% | [4] 101% | [5] 102% | [6] 97.9% | [7] 78.7% | [8] 94.1% | [9] 104% | [10] 113%

CCc1ccccc1NC(=O)c1sc2nc3c(cc2c1N)C(=O)CCC3
inactive: [1] 38.2% | [2] 67.3% | [3] 46.3% | [4] 35.5% | [6] 84.8% | [8] 21.5% | [9] 35.1%
active: [5] 6.42% | [7] -11.6% | [10] -7.87%

COc1ccc(-c2c3c(nc4n[nH]c(-c5ccc(Cl)cc5)c24)-c2ccccc2C(=O)C3=O)cc1
active: [1] -53% | [5] -12.9% | [6] 9.32% | [7] -59.7% | [9] 7.58%
inactive: [2] 42.3% | [3] 84% | [4] 29.1% | [8] 35.9% | [10] 70.6%

COc1ccc(-c2nc(Nc3cc(C)[nH]n3)c3ccccc3n2)cc1
active: [6] 3.24% | [7] 8.31% | [10] 3.04%
inactive: [1] 60.2% | [2] 41.2% | [3] 78.1% | [4] 43.2% | [5] 28.5% | [8] 23.9% | [9] 50%

Nc1nc2c(c3ncccc13)C(c1ccc(Cl)c(Cl)c1)Cc1ncccc1-2 (stereo not given)
active: [7] -6.27% | [10] 1.52%
inactive: [1] 32.7% | [2] 70.8% | [3] 40.9% | [4] 28% | [5] 12.5% | [6] 59% | [8] 22.7% | [9] 29.9%

C/C(=C(/c1ccc(O)cc1)c1ccc(Cl)cc1)c1ccccc1
active: [1] -62.5% | [2] -80.4% | [3] -95% | [4] -90.8% | [5] -91.2% | [6] -96% | [7] -78% | [8] -85.8% | [9] -89.3% | [10] -82.8%

CCn1cc2c(cc1=O)-c1nc3ccccc3c3ccnc(c13)C2=O
inactive: [1] 27.6% | [2] 63.1% | [3] 76.3% | [4] 11.9% | [6] 56.6% | [7] 39% | [8] 29% | [9] 69.1% | [10] 60.8%
active: [5] 2.86%

CC1CN(C(C)C)C(=S)N(c2ccccc2)C1=O (stereo not given)
inactive: [1] 94.6% | [2] 106% | [3] 101% | [4] 85.7% | [5] 105% | [6] 107% | [7] 87% | [8] 101% | [9] 96.2% | [10] 157%

Brc1cccc(-c2cc(-c3ccc4c(c3)OCCO4)[nH]n2)c1
inactive: [1] 42.5% [25 µM] | [2] 25.2% [25 µM] | [3] 46.2% [25 µM] | [4] 20.4% [25 µM] | [5] 10.3% [25 µM] | [6] 62.8% [25 µM] | [8] 25.7% [25 µM] | [9] 40.8% [25 µM]
active: [7] -5.75% [25 µM] | [10] -24.5% [25 µM]

CS(=O)(CCCCN=C=S)=NC(=O)c1c(F)c(F)c(F)c(F)c1F (stereo not given)
inactive: [1] 96.7% | [2] 99.6% | [3] 108% | [4] 111% | [5] 88.4% | [6] 107% | [7] 57% | [8] 80.3% | [9] 89% | [10] 89.4%

COc1ccc(S(=O)(=O)NCCNc2nccc(-c3c(-c4cccc(N)c4)nc4sccn34)n2)cc1
inactive: [1] 103% | [2] 96.1% | [3] 111% | [4] 110% | [5] 99.6% | [6] 96.2% | [7] 91.2% | [8] 99.6% | [9] 99% | [10] 106%

CN1CCCCC1CCN1c2ccccc2Sc2ccc(Cl)cc21 (stereo not given)
inactive: [1] 77.4% | [2] 93.5% | [3] 59% | [4] 84.3% | [5] 71.2% | [6] 53.3% | [7] 65.5% | [8] 67.4% | [9] 61.1% | [10] 58.7%

CCOC(=O)c1c2c(n3ccc(NC(=O)CCN(CC)CC)cc13)C(=O)c1ncccc1C2=O
inactive: [2] 75.1% | [3] 73.4% | [4] 31.4% | [6] 82.1% | [8] 36.2% | [9] 50.1% | [10] 54.1%
active: [1] 0.0285% | [5] -20.4% | [7] 6.16%

O=[N+]([O-])c1cccc(C2CC(c3ccccc3)=Nc3ccccc3S2)c1 (stereo not given)
inactive: [1] 87.9% | [2] 96.6% | [3] 99.6% | [4] 98.5% | [5] 106% | [6] 91.1% | [7] 76.7% | [8] 88.6% | [9] 97.1% | [10] 98.9%

O=C1C=CC(=O)N1c1ccc(Cc2ccc(N3C(=O)C=CC3=O)cc2)cc1
inactive: [1] 86% | [2] 84.8% | [3] 100% | [4] 90.5% | [5] 94.8% | [6] 90% | [7] 94.5% | [8] 111% | [9] 97.1% | [10] 115%

CN(C)c1ccc(/C=C\C2=[N+](C)c3ccccc3C2(C)C)cc1
inactive: [2] 16.3% | [3] 23.7% | [4] 13.6% | [9] 18.1%
active: [1] 7.51% | [5] 4.52% | [6] -15.6% | [7] -23.7% | [8] 2.47% | [10] -78.8%

Brc1cccc(-c2nc(-c3ccc4c(c3)OCCO4)co2)c1
inactive: [1] 71.3% [25 µM] | [2] 78.2% [25 µM] | [3] 90.7% [25 µM] | [4] 57.9% [25 µM] | [5] 25.2% [25 µM] | [6] 80.4% [25 µM] | [7] 24.5% [25 µM] | [8] 56.3% [25 µM] | [9] 78% [25 µM] | [10] 50.5% [25 µM]

O=C(/C=C/c1ccc(Cl)cc1)c1ccc(O)c(CN2CCN(c3cc4c(cc3F)c(=O)c(C(=O)O)cn4C3CC3)CC2)c1
inactive: [1] 51.7% | [2] 67.3% | [3] 72.8% | [4] 49.8% | [5] 70.7% | [6] 40.8% | [7] 45.2% | [8] 50% | [9] 55.1% | [10] 136%

O=C1Nc2ccccc2C12CC(c1ccc(Cl)cc1)=NN2 (stereo not given)
inactive: [1] 101% | [2] 86.6% | [3] 110% | [4] 104% | [5] 97.9% | [6] 74.3% | [7] 90.1% | [8] 82.2% | [9] 100% | [10] 108%

CCCN(CCC)CN(CCC)CCC
inactive: [1] 96.5% | [2] 95.3% | [3] 97.6% | [4] 113% | [5] 107% | [6] 91.8% | [7] 101% | [8] 91.1% | [9] 94.8% | [10] 116%
